Only some compounds are listed: those with a hit (about 3.9% of all), similar ones and a draw of the others.
esBAF inh = blocks esBAF chromatin remodeling in mouse ES cells; Bmi1-luciferase knock-in reporter, 24 h; 100% = twice the neutral-well signal; reporter increase, % at 12.5 µM; 350,000 compounds, 2% hits; in the data active means activation above about 40%; inconclusive means no clear call, values can overlap the other calls;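 further: 0% = median of the plate's neutral control wells and 100% = double that signal; a rise in the Bmi1 reporter signal indicates esBAF inhibition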
Wnt bcat act = activates Wnt/beta-catenin signaling in a reporter cell assay. activator, plate reader. activation, % at 9.35 µM. 300,000 compounds, 1.2% hits. AID 743398; in the data active means activation above about 30%, passing the limit was not always enough; inconclusive means no clear call, values can overlap the other calls;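 further: 0% = neutral control wells and 100% = positive control wells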
HSF-1 act = increases HSF-1 driven luciferase reporter signal; activation, % at 9 µM; 300,000 compounds, 1.7% hits; AID 504408; NIH3T3-HGL HSF-1 luciferase reporter, MG132, 8 h; 100% = twice DMSO control signal;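 active means mean replicate activation of at least 50% with a set share of replicates each reaching 50%; inconclusive means only one of those two conditions met; inactive means mean below 50% and too few replicates reaching it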;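 further: 0% = median of the neutral control wells and 100% = twice that signal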
HSF1 inh = HSF1 inhibition; NIH3T3-HGL HSE-luciferase, MG132-induced, luminescence 8 h; hits give low values; 300,000 compounds, 0.77% hits; activity change, negative = inhibition, % at 7.5 µM (by protocol);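 active means more than half of replicate wells show activity change below -50%, luminescence cut by over half; inconclusive means some wells, but at most half, below -50%; inactive means no replicate well below -50%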;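 further: luciferase reports HSF-1 transcriptional activity via heat shock element; 0% = median of DMSO wells and -100% = zero luminescence signal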
MITF act = activators of MITF-driven TRPM1 promoter activity in SK-MEL-5 cells; 300,000 compounds, 0.75% hits; AID 588334; activation, % at 12.5 µM; SK-MEL-5 TRPM1-promoter luciferase, 24 h; % of positive control, neutral wells = 0;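 active means mean activation of at least 80% with every replicate also reaching 80%; inconclusive means mean reaches 80% but some replicate falls short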;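 further: 0% = neutral control wells and 100% = parthenolide positive control wells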
The depositor's hits bear a star.

What do the screens show for `Cc1cc(C)c2c(N)c(C(=O)Nc3ccc(C)c(C)c3)sc2n1`?
esBAF inh: -22.3; Wnt bcat act: 20.6; HSF-1 act: 45.0; HSF1 inh: 17.9; MITF act: 126.4*

What do the screens show for `CC(=O)N/N=C(/C)c1ccc(NC(=O)c2csc(C)c2C)cc1`?
Wnt bcat act: 7.9; HSF-1 act: 70.9*; HSF1 inh: 42.7; MITF act: inconclusive

Results for Cn1c(=N)n(CC(=O)c2ccc(Cl)c(Cl)c2)c2ccccc21 ?
esBAF inh: -74.3; Wnt bcat act: 4.0; HSF-1 act: -68.2; HSF1 inh: -62.7*; MITF act: -48.8

How did CC1CCCN(c2ccc(C(=O)NCc3ccccc3)cn2)C1 (stereo unspecified) do in these assays?
esBAF inh: 34.2; Wnt bcat act: 4.0; HSF-1 act: 18.4; HSF1 inh: 13.7; MITF act: 32.2

What do the screens show for `O=C(Nc1ccc2nsnc2c1)NC1CCCCC1`?
esBAF inh: 60.1*; HSF-1 act: 45.4; HSF1 inh: 22.8; MITF act: 69.8

What do the screens show for `Cn1c(=N)n(CC(=O)C(C)(C)C)c2ccccc21`?
esBAF inh: 50.6*; Wnt bcat act: -2.4; HSF-1 act: 6.5; HSF1 inh: 5.1; MITF act: 28.7

What do the screens show for `COc1ccc(CNc2ccc(Br)cc2)cc1`?
Wnt bcat act: 43.4*; HSF-1 act: 17.0; HSF1 inh: 16.4; MITF act: 57.5

What do the screens show for `Cc1ccc(S(=O)(=O)N(C)C)cc1NC(=O)CCc1ccccc1`?
Wnt bcat act: 48.2*; HSF-1 act: -8.6; HSF1 inh: -4.7; MITF act: -2.5

How did COc1ccc(/C=N/Nc2nnc(C)n2N)cc1OC do in these assays?
Wnt bcat act: 4.5; HSF-1 act: 43.2; HSF1 inh: 26.6; MITF act: -13.2

What do the screens show for `COc1ccccc1Nc1ccc(C(=O)NCc2cccs2)cn1`?
esBAF inh: -3.5; Wnt bcat act: 0.5; HSF-1 act: 2.7; HSF1 inh: 4.6; MITF act: 9.1

Results for COC(=O)C[C@@H]1CC[C@H]2[C@@H](COc3ccc(NS(=O)(=O)c4ccc(C)cc4)cc3C(=O)N2C)O1 ?
esBAF inh: 0.7

How did Cc1c(-c2nc(-c3ccc(C(C)(C)C)cc3)no2)n(C)oc1=O do in these assays?
Wnt bcat act: 1.1; HSF-1 act: -77.8; HSF1 inh: -74.2*

How did O=C(Nc1ccccc1)N[C@H]1CC[C@H](CCn2cc(C3(O)CCCC3)nn2)O[C@H]1CO do in these assays?
esBAF inh: 2.7

What do the screens show for `COc1ccccc1C(CC(=O)c1ccccc1)CC(=O)c1ccccc1`?
esBAF inh: -7.8; Wnt bcat act: -0.4; HSF-1 act: -3.0; HSF1 inh: 3.8; MITF act: -13.0

How did N#Cc1ccccc1NC(=O)c1ccc2c(c1)OCCO2 do in these assays?
esBAF inh: 44.9*; Wnt bcat act: 5.9; HSF-1 act: 15.7; HSF1 inh: 6.6

Results for Cc1nnc(N/N=C/c2ccc(Br)cc2)n1N ?
esBAF inh: 10.7; Wnt bcat act: 1.4; HSF-1 act: 52.5*; HSF1 inh: 39.7; MITF act: 11.1

What do the screens show for `O=C(c1cc(-c2cccc(Cl)c2)on1)N1CCOCC1`?
esBAF inh: 44.3*; Wnt bcat act: -0.6; HSF-1 act: 29.3; HSF1 inh: 14.6; MITF act: 100.5*

Results for CC(C)NC(=O)N(C)C[C@@H]1Oc2ccc(NC(=O)NC3CCCCC3)cc2CC(=O)N([C@@H](C)CO)C[C@H]1C ?
esBAF inh: -4.4

Results for O=C(Nc1ccc([N+](=O)[O-])cc1)C(=O)Nc1cccc(C(=O)O)c1 ?
esBAF inh: -89.4; Wnt bcat act: -2.6; HSF-1 act: -76.5; HSF1 inh: -70.8*; MITF act: -101.1

How did COc1ccc(C(=Cc2ccccc2[N+](=O)[O-])C(=O)O)cc1 do in these assays?
esBAF inh: 13.6; Wnt bcat act: 49.3*; MITF act: 18.0

Results for N/C(=N\OC(=O)/C=C/c1ccccc1Cl)c1cccnc1 ?
Wnt bcat act: -1.0; HSF-1 act: 57.0*; HSF1 inh: 37.0

How did COc1ccc2oc(C(=O)NN3C(C)CCCC3C)c(C)c2c1 (stereo unspecified) do in these assays?
Wnt bcat act: 1.5; HSF-1 act: -3.0; HSF1 inh: -3.1; MITF act: 2.5

How did CC(C)(C)c1ccc(C(=O)Nc2cccc([N+](=O)[O-])c2)cc1 do in these assays?
HSF-1 act: 33.7; HSF1 inh: 10.9; MITF act: 87.8*

How did O=C(NCc1ccco1)/C(=C/c1cccc(C(F)(F)F)c1)c1nc2ccccc2[nH]1 do in these assays?
esBAF inh: 5.6; Wnt bcat act: -6.2; HSF-1 act: -3.6; HSF1 inh: 6.9; MITF act: -48.4
